# Source: PubChem (National Center for Advancing Translational Sciences (NCATS))
# BAZ2B inh: qHTS Assay for Inhibitors of BAZ2B | Bromodomain adjacent to zinc finger domain protein 2B (Homo sapiens), Q9UIF8 | AlphaScreen BAZ2B-H3K14Ac peptide displacement | Potency, µM (highest dose often 114 µM), most hits filed as inhibitors | 360,000 compounds, 4.4% hits; note: nearly all actives have a fitted effect of over 60% in size
#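 In this displacement format the biotinylated H3(5-23) peptide acetylated at Lys14 serves as ligand at 50 nM, with BAZ2B at 50 nM in PBS pH 7.4 containing 0.01% Tween-20. Donor and acceptor beads are 10 ug/mL final.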
# JMJD2A Tudor: qHTS Assay for Inhibitors of JMJD2A-Tudor Domain. Lysine-specific demethylase 4A (Homo sapiens), O75164. AlphaScreen JMJD2A-Tudor / H3K4me3 peptide binding. Potency, µM (titrated, usually from 114 µM), most hits filed as inhibitors. 390,000 compounds, 4.4% hits. AID 504339, 2011; note: nearly all actives have a fitted effect of over 50% in size
# HP1b binding inh: HTS for Inhibitors of HP1-beta Chromodomain Interactions with Methylated Histone Tails; 390,000 compounds, 0.56% hits; AlphaScreen HP1-beta / biotin-H3K9me3 peptide binding; Chromobox protein homolog 1 (Homo sapiens), P83916; Potency, µM (highest dose often 114 µM), actives largely listed as inhibitors; AID 540317, 2011; note: nearly all actives have a fitted effect of over 70% in size
# Target sequence (P83916 whole entry, looked up): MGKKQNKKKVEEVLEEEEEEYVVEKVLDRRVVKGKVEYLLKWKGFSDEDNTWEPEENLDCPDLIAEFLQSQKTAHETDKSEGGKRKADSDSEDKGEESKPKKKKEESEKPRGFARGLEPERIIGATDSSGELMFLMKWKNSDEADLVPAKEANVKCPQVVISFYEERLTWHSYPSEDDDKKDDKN
#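 HP1-beta protein (50 nM final) preincubated 30 min at room temperature with biotinylated H3(1-18)K9me3 peptide (50 nM) in PBS pH 7.4, 0.01% Tween-20, then compound added for 30 min. AlphaScreen streptavidin donor/nickel chelate acceptor beads (10 ug/mL final), 30 min dark, luminescence read.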
# Sfp PPTase inh: qHTS Assay for Inhibitors of Bacillus subtilis Sfp phosphopantetheinyl transferase (PPTase). Biochemical Sfp PPTase activity, qHTS. Potency, µM, actives largely listed as inhibitors. 310,000 compounds, 3.5% hits. AID 1490, 2009;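 note: the enzyme is Sfp with the accession as filed and its product quenches rhodamine fluorescence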
#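 Fluorescence-quenching assay: 15 nM Sfp-PPTase preincubated 15 min at room temperature with compound, then 5 uM rhodamine-CoA and 12.5 uM BHQ-2-labelled YbbR peptide added. Fluorescence (ex 525/em 598 nm) read at start and after 30 min; difference gives rate.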
# G9a inh: qHTS Assay for Inhibitors of Histone Lysine Methyltransferase G9a | Potency, µM (titrated, usually from 102 µM), most hits filed as inhibitors | G9a H3K9 monomethylation, AlphaScreen, 2 h | 350,000 compounds, 8.8% hits | AID 504332, 2011; note: nearly all actives have a fitted effect of over 75% in size
# Target sequence (Q96KQ7 913-1193 limits assumed): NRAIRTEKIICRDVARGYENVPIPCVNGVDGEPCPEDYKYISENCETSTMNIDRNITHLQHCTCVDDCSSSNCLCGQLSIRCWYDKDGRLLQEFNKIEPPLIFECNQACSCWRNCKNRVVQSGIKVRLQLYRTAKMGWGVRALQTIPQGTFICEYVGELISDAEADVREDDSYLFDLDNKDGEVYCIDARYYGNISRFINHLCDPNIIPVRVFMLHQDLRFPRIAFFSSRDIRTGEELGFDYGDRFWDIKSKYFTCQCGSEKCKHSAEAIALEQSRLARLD
#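 Signal arises when biotinylated H3K9 peptide, once monomethylated, bridges streptavidin donor and antibody-captured acceptor beads. Enzyme at 20 nM was preincubated 15 min with test compounds; peptide 500 nM and SAM 20 uM then reacted for 2 h.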
# A number is an active result; i = inactive; ? = inconclusive; nt = no result given; [ ] = remark or other dose. Most compounds without a hit are left out; they make up all but 12% or so of the library. Calls come from the whole dose curve; as a rule, active = well fitted curve in the direction sought with a large enough effect; inconclusive = small, poorly fitted or top-dose-only effect, or another doubt; inactive = no such curve, though single readings can be large; an effect the other way counts as inactive or inconclusive.
SMILES,BAZ2B inh,JMJD2A Tudor,HP1b binding inh,Sfp PPTase inh,G9a inh
CCOC(=O)c1cc(C#N)c(SCC(=O)c2cc(C#N)c(SC)nc2C)nc1C,i,i,i,16µM,45µM
CN(C(=O)C1CCN(S(=O)(=O)c2cccs2)CC1)C1CCCCC1,i,i,i,i,i
COc1ccc(C2c3[nH]c4ccccc4c3CCN2Cc2ccoc2)c(F)c1 (stereo not drawn),?,?,i,i,44.7µM
O=C(Cn1ccc([N+](=O)[O-])n1)Nc1ccccn1,i,i,i,i,i
COc1cccc(N2CCN(C(=O)c3ccc(NC(=O)c4nsc5ccccc45)cc3)CC2)c1,i,i,i,nt,i
COc1ccc(-n2c(Cc3cccn3C)nnc2SCC(=O)Nc2ccc(F)cc2)cc1,?,i,i,i,35µM
COCCCNCC(=O)Nc1ccc(OC(F)(F)F)cc1,?,2.8µM,i,i,8.9µM
COc1ccc(OC)c(NC(=O)Cc2coc3ccc(C(C)C)cc23)c1,i,?,i,nt,i
CC(C)C1Oc2ccccc2N(CC(=O)N(Cc2ccncc2)Cc2ccco2)C1=O (stereo not drawn),i,i,i,45µM,?
COc1ccc(C(=O)N2CCN(c3ccc([N+](=O)[O-])c(-n4nc(C)cc4C)c3)CC2)cc1,i,i,i,i,i
COn1c(=O)c(=O)n(O)c2ccccc21,?,79µM,i,i,i
Cc1ccc(C2(c3noc(CN4C[C@@H](C)O[C@@H](C)C4)n3)CCCC2)cc1,i,i,i,i,i
COc1ccc(N2C(=O)CCC(C(=O)NCCCN3CCC(C)CC3)C2c2ccc(OC)c(OC)c2)cc1 (stereo not drawn),i,i,i,i,i
Cc1ccc2cc(CN(Cc3ccccc3)Cc3nnnn3C3CCCC3)c(=O)[nH]c2c1,i,i,i,i,i[12.7 µM]
CCN(CC)c1ccc(NC(=O)COc2ccccc2C#N)cc1S(=O)(=O)Nc1ccc(OC)cc1,i,i,i,i,?
O=C(O)CN1C(=O)C2C3CC(C2C1=O)C1C(c2ccc(F)cc2)c2sc(=O)[nH]c2SC31 (stereo not drawn),i,i,i,45µM,45µM
C/C(=N/NS(=O)(=O)c1ccccc1)c1c[nH]c2ccccc12,i,i,i,i,22µM
CC(C)Oc1ccc(C(=O)OCC(=O)NC2CCCCCC2)cc1,i,i,i,nt,i[12.7 µM]
CCc1ccc(CCN2C(=O)c3ccccc3C2=O)nc1,i,i,i,i,nt
CC(=O)Nc1c(C)ccc2nsnc12,i,i,i,i,i
NNc1ccc(Cl)c(C(=O)O)c1,i,i[11.4 µM],i,i,1.26µM
CCCCc1cc(=O)oc2c(C)c(OCC(=O)N3CCC(C(=O)O)(c4ccccc4)CC3)ccc12,i,i,i,i,3.2µM
Cc1cc(C(=O)NCc2ccccc2Cl)c2c(C)nn(-c3ccccc3)c2n1,i,i,i,nt,i
CC(=O)c1ccc(N2CCN(CC3CCCCC3)CC2)cc1,?,35µM,?,i,50µM
Cc1ccc(/C([O-])=C(/C(=S)NCCN2CCOCC2)[n+]2ccccc2)cc1[N+](=O)[O-],i,i[11.4 µM],i,20µM,i[12.7 µM]
SMILES,BAZ2B inh,JMJD2A Tudor,HP1b binding inh,Sfp PPTase inh,G9a inh
Cc1ccc(NC(=O)CCC(=O)NNC(=S)Nc2ccccc2)c(C)c1,i,i,i,i,nt
O=C(N/N=C/C(Cl)=C/c1ccc([N+](=O)[O-])cc1)C(=O)Nc1cccc(C(=O)O)c1,56µM,?,i,i,?
c1cn(-c2ncnc3ccc(-c4ccoc4)cc23)cn1,nt,nt,nt,i,i[0.501 µM]
CCOc1ccc(Br)cc1CNCCN1CCOCC1,i,i,i,i,?
O=c1c2c3c(sc2n(Cc2ccccc2F)c(=O)n1-c1ccc(Cl)cc1)CCCC3,i,i,i,nt,i
COc1ccc(NC(=O)NC(C)c2ccccc2)cc1 (stereo not drawn),i,i,i,i,i
COC(=O)C1=C(C(=O)OC)C(c2cc(Br)ccc2O)c2sc(=O)[nH]c2S1 (stereo not drawn),?,i,i,20µM,3.2µM
CCc1nnc(NC2=NCCC2)s1,?,71µM,i,56µM,?
CN1CCN(c2nc(N3CCN(CCO)CC3)nc3ccccc23)CC1,i,i,i,i,50µM
CN1CCc2c(OCC(=O)N3CCC(Cc4ccccc4)CC3)cccc2C1=O,nt,?,i,i,i
COCCN(C(=O)COC(=O)c1ccccc1Nc1ccccc1)c1c(N)n(Cc2ccccc2)c(=O)[nH]c1=O,i,i,i,nt,14.1µM
O=C(c1ccc(-c2ccccc2Cl)o1)N1CCN(c2ccccc2O)CC1,?,?,i,nt,17.8µM
Cc1cc(OCCN2CCOCC2)ccc1Cl,?,i,?,i,10µM
NNc1cc(C(=O)O)ccc1Cl,?,25.1µM,?,?,nt
CCCCCCc1ccc(-c2ncc(N)cn2)cc1,i,i,i,i,i
Cc1ccc(C)c(N2CCN(C(=O)Cn3ncc4c([nH]c5ccc(C)cc54)c3=O)CC2)c1,i,i,i,i,71µM
Cc1nc(NCc2ccco2)c(C#N)c2c1COC(C)(C)C2,i,i,i,i,i
O=C(Nc1nncs1)c1ccc2c(c1)OCO2,i,i,i,i,50.1µM
CCOC(=O)C1CCCN(CCC(=O)Nc2ccccc2)C1 (stereo not drawn),i,i,i,i,?
Cc1c(NS(=O)(=O)c2cccc(C(=O)NCc3ccc(Cl)cc3)c2)c(=O)n(-c2ccccc2)n1C,i,i,i,i,i
COCc1cc(=O)[nH]c(SCC(=O)c2ccccc2)n1,i,i,i,i,nt
O=C(CSc1ccccc1F)NC(=O)NCc1ccco1,39.8µM,i,i,44.7µM,i
Cc1cc(Nc2cccc([N+](=O)[O-])c2)n2c(nc3ccccc32)c1C#N,i,i,i,i,i
CCC(c1nnc(SCc2nc3ccccc3s2)n1Cc1ccccc1)N(C)C (stereo not drawn),i,i,i,i,50.1µM
O=C(COC(=O)CNC(=O)c1cccc(Br)c1)Nc1nnc(-c2ccccc2)o1,i,i,i,nt,i[12.7 µM]
SMILES,BAZ2B inh,JMJD2A Tudor,HP1b binding inh,Sfp PPTase inh,G9a inh
O=C(O)c1ccc(CNCc2c(Cl)cccc2Cl)cc1,i,i,i,i,?
CC1C2(C)OCC(C#N)(C(=N)O2)C1(C#N)C#N (stereo not drawn),i,nt,nt,i,44.7µM
CCCC(NC(=O)Cc1c(C)c2c(cc(C)c3c(C)coc32)oc1=O)C(=O)O (stereo not drawn),i,i,i,i,i
O=C(Cn1cc(SCc2ccc(C(F)(F)F)cc2)c2ccccc21)N1CCOCC1,i,i,i,nt,?
CCCn1c(=N)n(CC(=O)c2ccc(Cl)cc2)c2ccccc21,i,i,i,i,i
C/C=C/CSc1nc2c(c(=O)[nH]c(=O)n2C)n1Cc1ccc(C)cc1,i,i,i,?,4.47µM
CNc1ccc(Br)cc(C(=O)/C=C/c2ccc(OC)cc2)c1=O,44.7µM,i,i,?,10µM
